Bioassay records: PubChem BioAssay, several laboratories
ADAM10 inh = inhibits human ADAM10 | O14672 | recombinant ADAM10, EDANS/DABCYL FRET peptide cleavage, 3 h | inhibition, % at 7 µM | hit rate 0.62% among 370,000;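 active = inhibition above a per-campaign cutoff equal to the mean of compounds falling between control-based bounds plus 3 SD, cut at about 20% in these data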
FAS-TE inh = inhibitors of human fatty acid synthase thioesterase domain; recombinant FAS-TE, OMFH fluorogenic substrate, fluorescence endpoint; inhibition, % at 15 µM; hit rate 0.67% among 360,000;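 active = compounds whose normalised, plate-corrected inhibition of enzyme fluorescence in the single-dose primary screen is 50% or more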
NR3A LBD binder = modulators (binders) of human NR3A ligand-binding domain | hit rate 2.5% among 340,000 | AID 1259313 | NR3A LBD differential scanning fluorimetry, Tm shift; 0% = protein alone, 100% = glycine-bound protein | Tm shift relative to glycine control, % at 25 µM;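 active = melting temperature shift of at least 10% of the positive control shift, at one fixed dose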
KLK7 zymogen act = proKLK7 (human) activation, primary screen; AID 652039; purified proKLK7, EDANS-DABCYL substrate fluorescence; 100% is mature enzyme control, 0% vehicle; hit rate 0.9% among 370,000; activation, % at 7 µM; P49862;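 active = activation above the mean of all tested compounds plus 3 SD, computed per campaign excluding outliers beyond control limits, cut at about 13% in these data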
Target sequence (P49862 whole entry, looked up): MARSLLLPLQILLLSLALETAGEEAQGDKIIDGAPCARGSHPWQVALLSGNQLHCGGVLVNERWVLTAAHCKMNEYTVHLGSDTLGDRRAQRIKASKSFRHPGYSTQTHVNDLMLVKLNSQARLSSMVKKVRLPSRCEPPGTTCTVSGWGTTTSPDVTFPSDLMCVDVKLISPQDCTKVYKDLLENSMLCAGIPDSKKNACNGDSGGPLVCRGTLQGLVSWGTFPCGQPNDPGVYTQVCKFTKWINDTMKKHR
ADAM17 inh = ADAM17 inhibition, QFRET primary screen; hit rate 0.83% among 370,000; inhibition, % at 6.95 µM; AID 720648; recombinant ADAM17, EDANS/DABCYL FRET peptide cleavage;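 active = inhibition above the mean of compounds lying between control limits plus 3 SD, set per campaign, cut at about 8.5% in these data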
ADAM10 confirm = confirmation of inhibitors of human ADAM10. shares compounds with ADAM10 inh. ADAM10 QFRET peptide cleavage, EDANS fluorescence. inhibition, % at 6.95 µM. hit rate 1% among 2,100. AID 743208;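 active = inhibition above about 20% chosen separately for each screening run, limit read from the data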
ADAM17 ctr = inhibits human ADAM17 in ADAM10 exosite counter-screen | shares compounds with ADAM10 inh | ADAM17 QFRET peptide cleavage, EDANS fluorescence | inhibition, % at 6.95 µM | hit rate 0.5% among 2,100;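 active = mean triplicate inhibition above the solvent-only control wells' mean plus 3 SD, cut at about 12% in these data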
ADAM10 ctr = ADAM10 inhibition, counter-screen for ADAM17 exosite hits. shares compounds with ADAM17 inh. recombinant ADAM10, EDANS/DABCYL FRET peptide cleavage, 3 h. inhibition, % at 6.95 µM. hit rate 47% among 2,900. AID 743256;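 active = mean inhibition over the triplicate runs exceeds the activity threshold set in the earlier primary screen, cut at about 20% in these data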
ADAM17 confirm = human ADAM17 inhibition, confirmation. inhibition, % at 6.95 µM. recombinant ADAM17, EDANS/DABCYL QFRET peptide cleavage. shares compounds with ADAM17 inh. AID 743257. hit rate 65% among 2,900;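 active = mean inhibition across replicates above the hit cutoff set in the primary screen, cut at about 8.5% in these data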
Large screens that a line does not name were inactive (follow-up assays come after a bar, where shown); ! = a repeat was not active. The list is not random: actives were taken first. Their share in the collection is about 4.6%.

COC(=O)C1=C(C)N(Cc2ccccc2C(F)(F)F)C(=NCc2ccc(C(F)(F)F)cc2)NC1c1cccc(F)c1 (stereo not given)	none (no result: FAS-TE inh, NR3A LBD binder)
Cc1ccc(NC(=O)c2cc(S(=O)(=O)Nc3ccc(C)cc3)cs2)cc1	ADAM10 inh 27, NR3A LBD binder 27, ADAM17 inh 10 | ADAM10 confirm inactive | ADAM17 ctr inactive | ADAM10 ctr 45 | ADAM17 confirm 19
O=C(c1ccc(COc2ccc(Cl)cc2)o1)N1N=C(C(F)F)CC1(O)C(F)F (stereo not given)	ADAM10 inh 34, ADAM17 inh 13 | ADAM10 confirm inactive | ADAM17 ctr inactive | ADAM10 ctr inactive | ADAM17 confirm inactive
COC(=O)[C@]12C[C@H](CC(=O)NCc3cccs3)C(=O)N(CCc3ccc(OC)c(OC)c3)C1=C[C@H](C1CCCC1)O[C@@H]2C	none (no result: FAS-TE inh, NR3A LBD binder)
CC(C)(C)S(=O)N1Cc2cc(C(=O)NCC(F)(F)F)nc(-c3cccc(-c4cccc(F)c4)c3)c2[C@@H]1CCO (stereo not given in full)	ADAM10 inh 27, ADAM17 inh 15 (no result: NR3A LBD binder) | ADAM10 confirm inactive | ADAM17 ctr inactive | ADAM10 ctr inactive | ADAM17 confirm inactive
O=[N+]([O-])c1ccccc1/C=C/C=N/n1c(-c2ccccc2)n[nH]c1=S	none
Cc1[nH]c2ccccc2c1C(=O)C(=O)N1CCN(c2cccc(Cl)c2)CC1	ADAM10 inh 24.1, ADAM17 inh 18.3 | ADAM10 confirm inactive | ADAM17 ctr inactive | ADAM10 ctr 25.4 | ADAM17 confirm 8.8
CC(=O)c1cc(-c2ccc3c(c2)OCO3)c(=O)n2c1CCC2	none (no result: FAS-TE inh, NR3A LBD binder)
Nc1[nH]c(C(=O)c2ccccc2)c(-c2ccccc2[N+](=O)[O-])c1C(=O)NCCc1c[nH]c2ccccc12	ADAM10 inh 25, ADAM17 inh 12 (no result: FAS-TE inh, NR3A LBD binder) | ADAM10 confirm inactive | ADAM17 ctr inactive
CCN(CC)S(=O)(=O)c1ccc(C)c(NC(=S)NNC(=O)C2CC2)c1	ADAM10 inh 24, ADAM17 inh 9.7 | ADAM10 confirm inactive | ADAM17 ctr inactive | ADAM10 ctr inactive | ADAM17 confirm inactive
CC(/C=C1\SC(=S)N(CCC(=O)Nc2cccc(C(=O)O)c2)C1=O)=C\c1ccccc1	none
O=C(Nc1ccc(NS(=O)(=O)c2ccccc2)cc1)c1ccccc1	none
Cc1cc(C)c(O)c(-c2n[nH]c3c2C(c2cccc(O)c2)N(Cc2ccco2)C3=O)c1 (stereo not given)	ADAM10 inh 37, ADAM17 inh 21 | ADAM10 confirm inactive | ADAM17 ctr inactive | ADAM10 ctr 48 | ADAM17 confirm 23
CC(C)CNC(=O)OCc1cn(Cc2cccc(F)c2F)nn1	none (no result: FAS-TE inh, NR3A LBD binder)
O=C(Cn1cnc([N+](=O)[O-])n1)N/N=C/c1ccccc1O	none
O=C1NC[C@H](c2ccccc2)OC(=O)[C@H](Cc2ccc(F)cc2)CC/C=C/C[C@H]1CC(=O)N(CCO)Cc1ccccc1	ADAM10 inh 24, ADAM17 inh 17 | ADAM10 confirm inactive | ADAM17 ctr inactive | ADAM10 ctr 22 | ADAM17 confirm 11
O=C(/C=C/c1cccc([N+](=O)[O-])c1)Nc1ccccn1	none
Cc1ccc(S(=O)(=O)Nc2ccc(-c3nnc(SCc4ccccc4Cl)o3)cc2)cc1	ADAM10 inh 23, NR3A LBD binder 26, ADAM17 inh 9.6 | ADAM10 confirm inactive | ADAM17 ctr inactive | ADAM10 ctr 34 | ADAM17 confirm 17
O=C(c1cccs1)N1N=C(c2ccccc2)CC1c1ccc(O)cc1 (stereo not given)	ADAM10 inh 27, ADAM17 inh 16 | ADAM10 confirm inactive | ADAM17 ctr inactive | ADAM10 ctr 30 | ADAM17 confirm 21
